# Assay results as given in PubChem BioAssay AID504374 (National Center for Advancing Translational Sciences (NCATS), 2011).
# “And” between values parts separate entries of the source, which are not always exact repeats. Equal values may be shown once. Screen size: about 1,500 compounds; about 100 (6.7%) were called active. Roughly 7% stayed inconclusive and do not appear here. The sample as a whole holds a higher share of actives than the screen did. Unmarked numbers belong to inactive results. The call rests on the fitted dose curve; in most records, active means well fitted inhibition curve with a large enough effect; inconclusive means small, poorly fitted or top-dose-only effect, or effect the other way; inactive means flat fitted curve, though single readings scatter.
# Target: Runt-related transcription factor 1 (Homo sapiens) + Core-binding factor subunit beta (Homo sapiens) (UniProt Q01196+Q13951)
# Sequence (Q01196 whole entry, looked up): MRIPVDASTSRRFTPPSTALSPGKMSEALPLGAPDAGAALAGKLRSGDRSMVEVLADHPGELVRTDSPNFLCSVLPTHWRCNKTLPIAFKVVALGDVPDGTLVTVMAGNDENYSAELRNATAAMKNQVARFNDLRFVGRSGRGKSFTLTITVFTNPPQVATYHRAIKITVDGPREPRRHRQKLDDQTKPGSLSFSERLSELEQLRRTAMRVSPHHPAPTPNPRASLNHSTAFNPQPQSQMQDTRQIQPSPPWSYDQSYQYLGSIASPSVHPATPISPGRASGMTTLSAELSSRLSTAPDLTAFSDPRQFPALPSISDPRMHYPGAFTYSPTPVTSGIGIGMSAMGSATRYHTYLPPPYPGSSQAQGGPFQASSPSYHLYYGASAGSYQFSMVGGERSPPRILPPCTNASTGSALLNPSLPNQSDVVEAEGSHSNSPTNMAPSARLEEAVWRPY
# Sequence (Q13951 whole entry, looked up): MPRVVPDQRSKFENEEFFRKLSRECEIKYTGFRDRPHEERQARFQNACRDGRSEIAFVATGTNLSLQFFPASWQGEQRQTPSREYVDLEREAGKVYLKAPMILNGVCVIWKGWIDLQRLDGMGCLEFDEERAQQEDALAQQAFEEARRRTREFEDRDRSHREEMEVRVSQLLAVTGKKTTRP
# Assay: qHTS Assay for Compounds Blocking the Interaction Between CBF-beta and RUNX1 for the Treatment of Acute Myeloid Leukemia: Hit Validation; further: nearly all actives have a fitted effect of over 60% in size
# Details: AlphaScreen CBFb-His/RUNX1-biotin binding; series mostly up to 59.8 µM; activity, negative = inhibition: at the top concentration
# Summary of the method: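 AlphaScreen proximity assay: His-tagged CBF-beta and biotinylated RUNX1 (30 nM each) preincubated 20 min, then compound 15 min, then nickel and streptavidin beads 90 min, all at room temperature; signal read at […]em 440 nm.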
# On the % scale 0 is the no-effect control and ±100 the full control effect; potency means the concentration at half of the fitted maximal effect.
SMILES,"activity, negative = inhibition [%]",Potency
N#CC(C#N)=Cc1ccc(OC(=O)c2ccccn2)cc1,,6.12 µM (active)
COc1cc(C2C(C#N)=C(N)OC3=C2C(=O)CC(C)(C)C3)ccc1OCCN1CCOCC1 (configuration not stated),-3.79,
CCOC(=O)Cc1csc(NC(=O)Cc2ccc(Br)cc2)n1,-4.76,
CCOC(=O)/C(C#N)=C/c1ccc(OC(=O)c2ccccn2)cc1,,3.86 µM (active)
CCCCNC(=O)NCCN1CCOCC1,0.241,
O=S(=O)(Nc1nc(SCc2ccc(Cl)cc2)n[nH]1)c1ccccc1,-15.9,
COc1ccc(CCn2cnc3c([nH]c4ccccc43)c2=O)cc1,-4.1,
Cc1cc(C)n2cnnc2n1,-3.07,
CC1CC(C)(C)OC(C[N+]2(C)CCCCC2)O1 (configuration not stated),-0.393,
CCc1c(-c2ccccc2)[n+](=O)c2c(n1[O-])CCC2,-0.602,
O=C(CSc1n[nH]c(=O)[nH]c1=O)N1CCCCCC1,-1.59,
O=C(O)c1cnc2[nH]c3ccccc3n2c1=O,-12,
O=C(NNC(=S)NC1CC2C=CC1C2)c1ccncc1 (configuration not stated),8.75,
Cc1ccn(C)c(=N)c1,-1.05,
CCOC(=O)N1CCC(NS(=O)(=O)c2ccc(C)c(Cl)c2)CC1,-2.28,
COc1ccc(Oc2ncccc2[N+](=O)[O-])cc1,-4.02,
Oc1ccc2ccccc2c1C=Nc1ccccc1,-2.72,
COc1cc(/C=N/Nc2ccc(S(N)(=O)=O)cc2[N+](=O)[O-])cc(OC)c1O,-20.2,
CCOC(=O)C1=C(C)NC(C)=C(C(=O)OCC)C1,0.11,
O=C(O)COCC(=O)N1CCN(C2c3ccccc3-c3ccccc32)CC1,-2.67,
Oc1ccc(NC(=S)Nc2ccccc2)cc1,-3.44,
O=C(COc1ccc([N+](=O)[O-])cc1Cl)N1CCOCC1,2.71,
COC(=O)c1ccc(Cn2cc([N+](=O)[O-])cn2)cc1,-7.08,
COC(=O)c1[nH]c2cc(OC)ccc2c1NC(=O)c1c(F)cccc1F,3.22,

SMILES,"activity, negative = inhibition [%]",Potency
CSC(=Nc1ccccc1)Nc1ccccc1,-0.945,
Oc1ccc(/C=N/NC(=S)Nc2cccnc2)c(O)c1O,,1.26 µM (active)
CC(C)CC1C2C(=O)N(c3ccccc3)C(=O)C2ON1c1ccccc1 (configuration not stated),0.251,
Nc1c(C(=O)NCC2CCCO2)sc2nc3c(c(-c4ccco4)c12)CC/C3=C\c1ccco1 (configuration not stated),,12.6 µM (active)
c1ccc(-c2nnc(-c3ccccn3)nc2NC2CCCCC2)cc1,,2.24 µM (active)
COc1ccccc1C1CCN(C(=O)c2cccs2)CC1,1.84,
O=C(O)C[C@@H]1C(=O)O[C@@H]2C(COC(=O)c3cc(O)c(O)c(O)c3)O[C@@H](OC(=O)c3cc(O)c(O)c(O)c3)[C@@H](OC(=O)c3cc(O)c(O)c4c3[C@H]1[C@H](O)C(=O)O4)[C@H]2OC(=O)c1cc(O)c(O)c(O)c1 (some centres not stated),,0.0316 µM (active)
C[N+](C)(C)CCCN(Cc1ccc2c(c1)OCO2)C(=O)NC1CCCCC1,-8.77,
CC1=NNC(=O)C1Cc1ccc(F)cc1 (configuration not stated),-5.63,
O=S(=O)(c1ccc2nc(-c3ccco3)c(-c3ccco3)nc2c1)N1CCOCC1,,5.46 µM (active)
N#Cc1ccc(S(=O)(=O)N2CCCN(c3ccc(C(F)(F)F)cn3)CC2)cc1,3.3,
Cc1ccc(CN(C(=O)c2cc(=O)c3cc(C)cc(C)c3o2)C2CCS(=O)(=O)C2)cc1 (configuration not stated),4.59,
Cc1c(Cl)cccc1NC(=S)N(CCN(C)C)C(C)c1ccccn1 (configuration not stated),,4.34 µM (active)
N[C@H](Cc1ccc(O)c(O)c1)C(=O)O,,8.91 µM (active)
CC(C)(C)C(=O)Nc1ccc(NC(=O)C(C)(C)C)cc1,10.3,
CC(C)(C)OC(=O)N1CCCN(C(=O)Nc2ccccc2)CC1,0.141,
CC1(C)CC(=O)C2=C(C1)OC(N)=C(C#N)[C@@H]2c1ccccc1[N+](=O)[O-],-5.53,
O=C(N/N=C/c1ccc2c(c1)OCCO2)c1ccncc1,-1.01,
O=C(O)c1nccnc1C(=O)Nc1ccc(S(=O)(=O)N2CCOCC2)cc1,-6.89,
CC(C)N(CCn1cnc2c([nH]c3ccccc32)c1=O)C(C)C,1.42,
COC(=O)CC1C(=O)NC(C)=C1C(=O)OC (configuration not stated),-12.4,
O=[N+]([O-])c1ccccc1CSc1ccccn1,1.85,
Cc1ccc2[nH]cc(CCNC(=O)/C=C/c3ccco3)c2c1,-14.3,
COc1ccccc1NC(=S)NCC1CCC(CNC(=S)Nc2ccccc2OC)CC1 (configuration not stated),-2.72,

SMILES,"activity, negative = inhibition [%]",Potency
CCN(CC)CCN1C(=O)C(=O)/C(=C(/O)c2ccc3c(c2)CC(C)O3)C1c1ccc(OC)cc1 (configuration not stated),-3.3,
NNC(=O)c1ccc(Cn2cccn2)o1,-3.9,
O=S(=O)(c1ccc(C(F)(F)F)cc1)N1CCCN(c2ccc(C(F)(F)F)cn2)CC1,-5.62,
CCC(=O)Nc1cccc(C(=O)OC)c1,-8.54,
c1ccc(CSc2ccc(-c3ccccn3)nn2)nc1,,2.51 µM (active)
CC1CN(S(=O)(=O)c2cccc(C(F)(F)F)c2)CC(C)O1 (configuration not stated),-0.629,
Cc1onc(-c2c(F)cccc2Cl)c1C(O)c1ccc(F)cc1 (configuration not stated),7.39,
O=C(NC(=S)Nc1ccccc1N1CCCC1)c1ccco1,-2.74,
NCC(=O)Nc1ccc(Cl)cc1C(=O)c1ccc[nH]1,,3.55 µM (active)
O=C(O)c1cc2ccccc2cc1Nc1ccccc1,-13.1,
O=C(/C=C/c1ccc(O)c(O)c1)c1ccccc1O,-28.7,
O=C(Oc1ccc2c(c1)O/C(=C\c1ccncc1)C2=O)c1cccs1,-8.69,
C=CCNC(=S)Nc1c(C(=O)OC)[nH]c2cc(OC)ccc12,-6.58,
CC(=O)NNC(=S)Nc1cccc(F)c1,-2.31,
Clc1ccc(-c2ccccc2)nn1,-1.75,
O=C(Nc1ccccc1)NC1CCCCNC1=O (configuration not stated),1.23,
COc1ccccc1CC(=O)Nc1cccc(C(=O)Nc2nccs2)c1,-6.81,
Cc1oc(S(=O)(=O)N(C)C)cc1C(=O)Nc1ccc(Cl)cc1,-5.12,
CN(C)C(=O)Nc1ccccc1,-3.42,
CNC(=O)/C(C#N)=C1\SC(Cc2ccc(F)cc2)C(=O)N1c1ccccc1C (configuration not stated),-0.028,
O=C1OCC2OC(O)C(O)C(O)C2OC(=O)c2cc(O)c(O)c(O)c2-c2c(O)c(O)c3oc(=O)c4c(c(O)c(O)c5oc(=O)c2c3c54)-c2c1cc(O)c(O)c2O (configuration not stated),,0.224 µM (active)
Oc1ccccc1/C=N/Nc1ncc(Br)cn1,,3.55 µM (active)
COc1cc(O)c2c(c1)oc(=O)c1c3cc(O)c(O)cc3oc21,,3.16 µM (active)
NCCc1ccc(O)c(O)c1,-10.7,

SMILES,"activity, negative = inhibition [%]",Potency
CCN(CC)C(=S)SSC(=S)N(CC)CC,,0.794 µM (active)
COc1ccc(C(=O)NC(=S)Nc2ccc(CN3CCOCC3)cc2)cc1,-11.1,
c1ccc(-c2n[nH]c(-c3ccccn3)n2)nc1,,1 µM (active) and 708 nM (active)
CNC(=O)C(=O)N/N=C/c1cccnc1,26.6,
CN(C)c1nc(-c2ccccn2)nnc1-c1ccccc1,,1.41 µM (active)
Cc1cc(C)nc(N2N=C(C(F)(F)F)CC2=O)n1,2.96,
Cc1ccc(-c2nn[nH]n2)cc1Cl,0.848,
Cc1cccc(C)c1NC(=S)N1CCOCC1,0.441,
COC(=O)[C@H](C)NC(=O)NCc1ccccc1,-3.2,
O=P(O)(O)c1cc(-c2ccccc2)oc1-c1ccccc1,0.0456,
Cc1cccc(C)c1NC(=S)N(CCN(C)C)C(C)c1ccccn1 (configuration not stated),,4.86 µM (active)
COC(=O)/C=C(\C)N=Nc1c(O)[nH]c2ccccc12,-4.81,
CCOC(=O)c1cnc2c(C(=O)OCC)cnn2c1N,-0.993,
NC[C@@H](O)c1ccc(O)c(O)c1,,2.82 µM (active)
CC(C)(C)OC(=O)N1Cc2cc3ccccc3nc2C1CO (configuration not stated),-2.12,
O=c1c(-c2cc(O)c(O)c(O)c2)coc2cc(O)c(O)c(O)c12,,0.447 µM (active)
Cc1ccc(C(=O)CSc2nnc(-c3snnc3C)n2C2CC2)cc1,5.91,
CCCN(CCC)C(=O)CC(c1ccccc1)c1ccco1 (configuration not stated),12.8,
CSc1ccc(C(=O)NCC(=O)O)cc1[N+](=O)[O-],-1.02,
Cn1c(=O)c([N+](=O)[O-])c(NCC2CCCO2)c2ccccc21 (configuration not stated),-0.834,
c1cnc2c(c1)ccc1cccnc12,,1.12 µM (active)
c1cnc2ccc3ncccc3c2c1,-19.2,
CCOc1ccc(NC(=O)CSc2ccc(-c3ccccn3)nn2)cc1,,5.01 µM (active)
CC1=[N+](C)N(c2ccccc2)C(=O)C1N=C/C=C/c1ccccc1 (configuration not stated),7.59,

SMILES,"activity, negative = inhibition [%]",Potency
COc1ccc(NS(=O)(=O)c2ccc3c(c2)CCO3)cc1,-11.6,
Clc1ccccc1/C=C/c1nc(-c2ccccn2)no1,-23.2,
CCOC(=O)NC1=NCC(C)S1 (configuration not stated),-9.33,
Cc1cccc(C(=O)N/C(=C\c2ccc(C)o2)C(=O)O)c1,-12.8,
CC(C)(C)c1ccc(CCC2OCC(C[N+]3(C)CCOCC3)O2)cc1 (configuration not stated),-2.73,
COc1ccccc1NC(=O)Nc1sccc1-c1nc2ccccc2s1,-17.1,
Nc1nc(Nc2ccccc2)nc(NCCO)c1[N+](=O)[O-],-6.03,
O=C1C(CCC(O)c2ccc(F)cc2)C(c2ccc(O)cc2)N1c1ccc(F)cc1 (configuration not stated),,15.8 µM (active)
COc1cccc(NC(=O)C(=O)NCCc2ccc(F)cc2)c1,5.31,
COC(=O)c1ccc(OC)c(OC)c1Cl,-1.98,
C=CCOc1c(CCC)cc(CCC)cc1C(N)=O,-2.85,
Cc1ccc(C)c(N2CCN(c3ccncc3N)CC2)c1,-11.1,
CCOC(=O)Cc1csc(NC(=O)Nc2cccc(OC)c2)n1,6.65,
CCCCC(=O)Nc1ccc(NC(=S)NC(=O)c2ccco2)cc1OC,-5.89,
CC(=O)c1cnn(-c2ccc(Cl)c(Cl)c2Cl)c1C,-3.5,
CCO/C=C1\SC(=S)N(c2ccc(Cl)cc2)C1=O,-14.9,
CCOC(=O)C1CCCN(C(=O)Nc2c(-c3ccccc3)noc2C)C1 (configuration not stated),0.758,
C=C(C)C(=O)Nc1cccnc1Oc1ccc(F)cc1,-1.27,
COc1ccc(OC)c(-c2c3cc(O)c(=O)cc-3oc3cc(O)c(O)cc23)c1,,2.24 µM (active)
O=C(OCC(O)COC(=O)c1cccnc1)c1cccnc1,0.481,
Cc1onc(-c2ccccc2)c1C(=O)NC(=S)NNC(=O)c1ccco1,-9.63,
